In PubChem BioAssay (Tox21):
Inconclusive results are not listed. The source made the active and inactive calls. Unless noted, calls come from the whole dose curve; as a rule, active = well fitted curve in the direction sought with a large enough effect in the repeat runs; inconclusive = weak or mixed curves; inactive = no such curve, though single readings can be large; an effect the other way counts as inactive or inconclusive.

Assays:
[1] = qHTS assay to identify small molecule antagonists of the glucocorticoid receptor (GR) signaling pathway - cell viability counter screen (AID 720693); note: nearly all actives have a fitted effect of over 55% in size
[2] = qHTS assay for identifying genotoxic compounds that show differential cytotoxicity against isogenic chicken DT40 cell lines with known DNA damage response pathways - wild type cell line (AID 743012); note: nearly all actives have a fitted effect of over 60% in size; note: potency is the fitted concentration of half-maximal effect
How it was run: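 Wild type DT40, 300 cells/well, ~0.5 h settle at 37 C/5% CO2; compounds in DMSO added by pintool; 40 h at 37 C/5% CO2; CellTiter-Glo, 30 min RT; luminescence.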

[3] = qHTS assay for identifying genotoxic compounds that show differential cytotoxicity against isogenic chicken DT40 cell lines with known DNA damage response pathways - Rad54/Ku70 mutant cell line (AID 743015); note: nearly all actives have a fitted effect of over 60% in size; note: potency is the fitted concentration of half-maximal effect
[4] = qHTS assay to identify small molecule antagonists of the androgen receptor (AR) signaling pathway - cell viability counter screen (AID 743033; note: nearly all actives have a fitted effect of over 45% in size)
[5] = molecular target: Androgen receptor (Homo sapiens) (UniProt P10275); assay: qHTS assay to identify small molecule antagonists of the androgen receptor (AR) signaling pathway (AID 743035; active = well fitted inhibition curve with a large enough effect in the signal ratio in the repeat runs, not every such curve was filed as active; the % refers to the signal ratio)
How it was run: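 Fluorescence from a beta-lactamase FRET substrate (LiveBLAzer B/G, 2 h, room temperature) measured inhibition of R1881-stimulated signaling in GeneBLAzer AR-UAS-bla HEK293 cells exposed to compound for 16 h at 37C.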

[6] = molecular target: Androgen receptor (Homo sapiens) (UniProt P10275); assay: qHTS assay to identify small molecule agonists of the androgen receptor (AR) signaling pathway using the MDA cell line (AID 743040; note: nearly all actives have a fitted effect of over 20% in size; note: potency is the fitted concentration of half-maximal effect)
How it was run: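 Luminescence from ONE-Glo, read after 30 min at room temperature, reflects MMTV-driven luciferase in MDA-kb2 cells (AR- and GR-responsive). Treatment lasted 16 h at 37C, 0% CO2.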

[7] = qHTS assay to identify small molecule antagonists of the androgen receptor (AR) signaling pathway using the MDA cell line - cell viability counter screen (AID 743041; note: nearly all actives have a fitted effect of over 45% in size)
How it was run: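 Viability counter screen run alongside the AR antagonist reporter: cells seeded 5 h before compound, R1881 added, 16 h incubation at 37C without CO2, fluorescent CellTiter-Fluor signal quantified.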

[8] = molecular target: Androgen receptor (Homo sapiens) (UniProt P10275); assay: qHTS assay to identify small molecule antagonists of the androgen receptor (AR) signaling pathway using the MDA cell line (AID 743042; note: nearly all actives have a fitted effect of over 55% in size)
How it was run: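 MDA-kb2 cells (human breast carcinoma, stably carrying an MMTV-luciferase reporter responsive to AR and GR) were plated at 3,000 cells/well and preincubated 5 hr at 37C, then given compound plus R1881 agonist for 16 h. ONE-Glo luminescence was read.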

[9] = qHTS assay for identifying genotoxic compounds that show differential cytotoxicity against isogenic chicken DT40 cell lines with known DNA damage response pathways - Rev3 mutant cell line (AID 743014); note: nearly all actives have a fitted effect of over 55% in size; note: potency is the fitted concentration of half-maximal effect
[10] = molecular target: Androgen receptor (Homo sapiens) (UniProt P10275); assay: qHTS assay to identify small molecule agonists of the androgen receptor (AR) signaling pathway (AID 743036; active = well fitted activation curve with a large enough effect in the signal ratio in the repeat runs, with a control signal flat, not every such curve was filed as active; the % refers to the signal ratio)
How it was run: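 Fluorescence from a beta-lactamase FRET substrate served as read-out in AR-UAS-bla GripTite HEK293 cells. Cells were treated with DMSO-dissolved compounds for 16 h at 37C, then with LiveBLAzer B/G substrate for 2 h at room temperature.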

Measured: Potency

Chain of Androgen receptor (Homo sapiens) (P10275 whole entry, looked up): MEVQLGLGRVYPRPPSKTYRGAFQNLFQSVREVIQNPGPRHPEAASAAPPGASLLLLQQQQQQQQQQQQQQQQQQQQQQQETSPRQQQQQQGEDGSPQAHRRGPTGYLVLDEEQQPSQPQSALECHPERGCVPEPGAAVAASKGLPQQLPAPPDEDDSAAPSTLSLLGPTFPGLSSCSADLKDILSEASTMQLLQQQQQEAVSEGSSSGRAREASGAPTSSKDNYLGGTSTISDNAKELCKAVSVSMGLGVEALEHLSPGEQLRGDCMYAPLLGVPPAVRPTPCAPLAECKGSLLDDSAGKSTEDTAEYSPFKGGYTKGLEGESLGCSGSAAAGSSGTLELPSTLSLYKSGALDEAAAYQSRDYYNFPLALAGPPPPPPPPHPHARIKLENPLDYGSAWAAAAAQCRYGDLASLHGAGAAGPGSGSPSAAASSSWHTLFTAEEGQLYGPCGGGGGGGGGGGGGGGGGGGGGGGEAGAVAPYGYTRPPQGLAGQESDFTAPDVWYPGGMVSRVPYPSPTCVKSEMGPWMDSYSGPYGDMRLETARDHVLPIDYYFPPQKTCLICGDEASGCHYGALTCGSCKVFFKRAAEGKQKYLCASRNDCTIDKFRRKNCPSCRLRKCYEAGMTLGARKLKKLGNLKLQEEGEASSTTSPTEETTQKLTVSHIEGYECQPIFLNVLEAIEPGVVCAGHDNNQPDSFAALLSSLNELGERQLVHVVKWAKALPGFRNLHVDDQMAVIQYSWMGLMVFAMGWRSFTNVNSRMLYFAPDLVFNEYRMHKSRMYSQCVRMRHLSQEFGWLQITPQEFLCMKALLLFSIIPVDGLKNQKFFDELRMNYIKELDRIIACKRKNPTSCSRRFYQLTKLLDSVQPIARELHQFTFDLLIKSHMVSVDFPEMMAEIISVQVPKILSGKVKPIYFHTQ

CN1CC(=O)NC1=N
not listed: [9] | [10]
inactive: all other assays above

CN1CCCC1
inactive: [1] | [2] | [9] | [4] | [7]

CCOC(=O)[C@H](CCc1ccccc1)N[C@@H](C)C(=O)N1[C@H](C(=O)O)C[C@@H]2CCC[C@@H]21
inactive: [1] | [2] | [3] | [4] | [7]

CCOc1ccc(C(=O)OCCN(CC)CC)cc1
active: [9] 21.1 µM | [3] 26.6 µM
not listed: [2]
inactive: all other assays above

Cn1c(N)c(N=O)c(=O)n(C)c1=O
inactive: [1] | [2] | [9] | [4] | [7]

CC(=O)CC(C)(C)C1CCCCC1
inactive: [1] | [2] | [4] | [7]

Cc1cccn2c(=O)c(-c3nnn[nH]3)cnc12
inactive: [1] | [2] | [3] | [4] | [7]

Nc1ccc(S(=O)(=O)Nc2ccnn2-c2ccccc2)cc1
inactive: [1] | [2] | [9] | [4] | [7]

COC(=O)c1cc(C(=O)OC)cc(S(=O)(=O)O)c1
inactive: [1] | [2] | [9] | [4] | [7]

CCCCC(CC)COC(=O)c1ccccc1O (stereo not given)
inactive: [1] | [2] | [9] | [4] | [7]

Cc1[nH]c(=O)c(C#N)cc1-c1ccc2nccn2c1
inactive: [1] | [2] | [3] | [4]

CCn1nc(C(=O)O)c(=O)c2cc3c(cc21)OCO3
not listed: [3] | [4]
inactive: all other assays above

COC(C)(C)CCCC(C)CC=O (stereo not given)
inactive: [1] | [2] | [9] | [4] | [7]

CCOC(=O)C(=O)OCC
inactive: [1] | [2] | [3] | [4] | [7]

CCCCCCCCCCCC
inactive: [1] | [2] | [9] | [4] | [7]

CN1CCN(c2cc3c(cc2F)c(=O)c(C(=O)O)cn3-c2ccc(F)cc2)CC1
active: [2] 23.7 µM | [3] 29.8 µM | [6] 26.6 µM
inactive: [1] | [8]

O=C(O)CNC(=O)c1ccc([N+](=O)[O-])cc1
inactive: [1] | [2] | [9] | [4] | [7]

Cc1ccc(=O)n(-c2ccccc2)c1
inactive: [1] | [2] | [4] | [7]

C=C(C)C(=O)OCCCCCCCC(C)C
not listed: [2]
inactive: all other assays above

COC(=O)[C@@H](N)Cc1ccc(O)c(O)c1
active: [2] 29.8 µM | [3] 33.5 µM
not listed: [5] | [9]
inactive: all other assays above

O=C(O)COc1nn(Cc2ccccc2)c2ccccc12
not listed: [2] | [10]
inactive: all other assays above

Brc1c(NC2=NCCN2)ccc2nccnc12
inactive: [1] | [2] | [9] | [7]

N=C(N)c1ccccc1
inactive: [1] | [2] | [3] | [4] | [7]

ClC(Cl)(Br)Br
not listed: [2]
inactive: all other assays above

CC(C)CCCC(C)N (stereo not given)
inactive: [1] | [2] | [9] | [4] | [7]

Nc1nc2c(ncn2COC(CO)CO)c(=O)[nH]1
active: [2] 2.85 µM | [3] 8.04 µM
inactive: [1] | [7]

CCO/C([O-])=N/c1c[n+](N2CCOCC2)no1
inactive: [1] | [2] | [3] | [4] | [7]

NS(=O)(=O)c1ccc(C(=O)O)cc1
not listed: [9]
inactive: all other assays above

CCOC(=O)Nc1ccc(NCc2ccc(F)cc2)nc1N
inactive: [1] | [9] | [4] | [7]
active: [2] 26.6 µM

CCCCCCCCS(=O)(=O)Cl
inactive: [1] | [2] | [9] | [4] | [7]

CCc1nccnc1CC
inactive: [1] | [2] | [9] | [4] | [7]

CC(=O)Nc1ccc(S(N)(=O)=O)cc1
not listed: [2] | [3]
inactive: all other assays above

CCN(CC)CCNC(=O)c1cc(S(C)(=O)=O)ccc1OC
inactive: [1] | [9] | [3] | [7]
